Test in all cases: DAPPL (digital affinity profiling via proximity ligation, sequencing); 10 mM Tris-HCl pH 7.5, 50 mM NaCl, 1 mM DTT, 4% glycerol, room temperature, 30 min; GST-TFs on glutathione beads, 16-mer random dsDNA library, 0.1% formaldehyde crosslink after washing; high values mean tight binding
One experiment concerns the target T1, FLI1 (Homo sapiens, UniProt Q01543 1-452).
T1 sequence: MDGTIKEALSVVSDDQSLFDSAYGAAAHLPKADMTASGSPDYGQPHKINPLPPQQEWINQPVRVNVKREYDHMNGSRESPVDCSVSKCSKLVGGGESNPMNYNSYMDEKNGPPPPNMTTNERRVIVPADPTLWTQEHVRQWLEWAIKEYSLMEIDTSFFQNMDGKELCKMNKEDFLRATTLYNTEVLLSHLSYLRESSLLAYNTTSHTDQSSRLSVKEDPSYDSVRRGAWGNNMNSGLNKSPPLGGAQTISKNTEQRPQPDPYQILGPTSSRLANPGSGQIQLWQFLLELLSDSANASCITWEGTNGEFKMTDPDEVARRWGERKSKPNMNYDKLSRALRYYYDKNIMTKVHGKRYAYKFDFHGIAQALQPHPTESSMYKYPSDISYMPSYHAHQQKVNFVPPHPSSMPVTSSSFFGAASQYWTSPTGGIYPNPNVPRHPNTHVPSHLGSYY
The settings on record: protein: recombinant; tags: N-terminal GST; dsDNA, one strand shown. An outline of the steps:
(§1)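 Each value of binding signal is a hexamer's read frequency for a factor divided by the same hexamer's frequency in the tag-only sample. Barcoded, bead-captured GST fusions of human transcription factors made in yeast were pooled with that sample and incubated with 200 nmole of a random double-stranded 16-mer DNA library in Tris/NaCl/DTT/glycerol buffer at room temperature for 30 min. Washing, 0.1% formaldehyde crosslinking, proximity ligation, PCR and Illumina NextSeq500 sequencing followed.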

The next experiment deals with T2, ELK1 (Homo sapiens, UniProt P19419 1-428).
T2 sequence: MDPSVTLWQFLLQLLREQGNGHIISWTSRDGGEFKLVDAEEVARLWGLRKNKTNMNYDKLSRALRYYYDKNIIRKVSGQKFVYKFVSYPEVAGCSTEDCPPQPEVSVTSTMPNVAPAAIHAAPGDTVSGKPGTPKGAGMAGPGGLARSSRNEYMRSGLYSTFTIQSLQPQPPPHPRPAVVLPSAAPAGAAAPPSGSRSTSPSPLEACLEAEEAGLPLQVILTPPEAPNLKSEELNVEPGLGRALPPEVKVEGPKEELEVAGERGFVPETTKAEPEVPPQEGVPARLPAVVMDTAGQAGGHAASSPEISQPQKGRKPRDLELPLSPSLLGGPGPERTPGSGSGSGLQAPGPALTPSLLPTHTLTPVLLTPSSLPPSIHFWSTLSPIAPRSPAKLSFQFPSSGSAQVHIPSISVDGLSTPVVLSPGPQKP
Conditions: protein: recombinant; tags: N-terminal GST; dsDNA, one strand shown. An outline of the steps:
as §1

The next experiment addresses T3, GABPA (Homo sapiens, UniProt Q06546 1-454).
T3 sequence: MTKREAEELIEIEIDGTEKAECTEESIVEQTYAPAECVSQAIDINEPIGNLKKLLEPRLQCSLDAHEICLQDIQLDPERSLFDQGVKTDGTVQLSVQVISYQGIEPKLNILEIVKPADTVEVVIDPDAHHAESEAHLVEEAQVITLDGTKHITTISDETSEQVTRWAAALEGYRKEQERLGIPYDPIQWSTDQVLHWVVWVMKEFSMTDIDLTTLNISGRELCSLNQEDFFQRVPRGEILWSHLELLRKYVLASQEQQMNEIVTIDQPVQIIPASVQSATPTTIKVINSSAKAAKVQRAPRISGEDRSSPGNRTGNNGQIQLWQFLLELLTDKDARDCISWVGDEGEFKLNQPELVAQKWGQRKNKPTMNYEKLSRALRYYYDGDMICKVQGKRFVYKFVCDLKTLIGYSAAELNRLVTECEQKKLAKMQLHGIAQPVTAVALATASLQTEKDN
The settings on record: protein: recombinant; tags: N-terminal GST; dsDNA, one strand shown. An outline of the steps:
as §1

Another experiment concerns the target T4, ERG (Homo sapiens, UniProt P11308 1-479).
T4 sequence: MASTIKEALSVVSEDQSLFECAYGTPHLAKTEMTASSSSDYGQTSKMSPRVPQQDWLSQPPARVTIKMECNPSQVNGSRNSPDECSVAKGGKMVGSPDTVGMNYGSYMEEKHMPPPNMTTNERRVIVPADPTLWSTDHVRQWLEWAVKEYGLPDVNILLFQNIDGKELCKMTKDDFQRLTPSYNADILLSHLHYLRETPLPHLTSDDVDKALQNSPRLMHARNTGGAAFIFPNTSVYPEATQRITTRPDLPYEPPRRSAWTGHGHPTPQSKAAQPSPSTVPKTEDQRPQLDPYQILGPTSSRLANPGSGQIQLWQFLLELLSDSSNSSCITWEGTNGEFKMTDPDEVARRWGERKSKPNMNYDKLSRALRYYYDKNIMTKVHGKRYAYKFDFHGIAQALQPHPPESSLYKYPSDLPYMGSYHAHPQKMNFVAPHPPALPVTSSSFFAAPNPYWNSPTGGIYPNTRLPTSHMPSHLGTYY
Conditions: protein: recombinant; tags: N-terminal GST; dsDNA, one strand shown. An outline of the steps: as §1

A further experiment addresses ELF1 (Homo sapiens, UniProt P32519 1-619). Conditions: protein: recombinant; tags: N-terminal GST; dsDNA, one strand shown. An outline of the steps: as §1
The target of a further experiment is T5, EHF (Homo sapiens, UniProt Q9NZC4 1-300).
T5 sequence: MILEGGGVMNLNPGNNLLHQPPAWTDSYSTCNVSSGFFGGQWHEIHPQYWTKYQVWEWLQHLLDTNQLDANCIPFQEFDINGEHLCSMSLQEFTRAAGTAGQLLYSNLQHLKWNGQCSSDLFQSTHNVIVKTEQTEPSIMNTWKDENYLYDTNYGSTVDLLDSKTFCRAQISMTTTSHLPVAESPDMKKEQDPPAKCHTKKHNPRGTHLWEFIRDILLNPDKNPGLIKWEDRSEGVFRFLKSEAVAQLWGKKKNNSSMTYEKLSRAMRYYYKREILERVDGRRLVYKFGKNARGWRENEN
Conditions: protein: recombinant; tags: N-terminal GST; dsDNA, one strand shown. An outline of the steps: as §1

A further experiment addresses SPI1 (Homo sapiens, UniProt P17947 1-270). Conditions: protein: recombinant; tags: N-terminal GST; dsDNA, one strand shown. An outline of the steps: as §1
The next experiment addresses T6, ELK3 (Homo sapiens, UniProt P41970 1-407).
T6 sequence: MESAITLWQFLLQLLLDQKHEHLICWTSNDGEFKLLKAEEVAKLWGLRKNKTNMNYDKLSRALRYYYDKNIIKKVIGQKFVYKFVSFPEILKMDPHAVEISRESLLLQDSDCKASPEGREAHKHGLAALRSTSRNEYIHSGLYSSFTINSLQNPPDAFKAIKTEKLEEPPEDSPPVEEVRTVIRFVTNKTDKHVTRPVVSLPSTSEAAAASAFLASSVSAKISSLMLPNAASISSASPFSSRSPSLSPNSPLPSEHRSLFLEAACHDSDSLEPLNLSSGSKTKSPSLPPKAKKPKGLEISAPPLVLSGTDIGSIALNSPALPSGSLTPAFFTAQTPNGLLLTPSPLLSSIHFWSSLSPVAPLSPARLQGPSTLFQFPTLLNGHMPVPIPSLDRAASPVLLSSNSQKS
Conditions: protein: recombinant; tags: N-terminal GST; dsDNA, one strand shown. An outline of the steps: as §1

The target of a further experiment is T7, FEV (Homo sapiens, UniProt Q99581 1-238).
T7 sequence: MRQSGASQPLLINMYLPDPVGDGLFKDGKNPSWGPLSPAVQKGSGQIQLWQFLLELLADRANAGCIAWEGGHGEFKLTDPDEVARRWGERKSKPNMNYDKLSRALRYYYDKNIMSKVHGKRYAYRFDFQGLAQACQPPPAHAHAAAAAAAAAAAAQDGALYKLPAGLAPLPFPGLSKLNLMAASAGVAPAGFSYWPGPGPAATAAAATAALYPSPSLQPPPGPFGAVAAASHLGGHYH
Conditions: protein: recombinant; tags: N-terminal GST; dsDNA, one strand shown. An outline of the steps: as §1

The target of the next experiment is ETV5 (Homo sapiens, UniProt P41161 1-510). Conditions: protein: recombinant; tags: N-terminal GST; dsDNA, one strand shown. An outline of the steps: as §1
Another experiment deals with HSF1 (Homo sapiens, UniProt Q00613 1-529). The settings on record: protein: recombinant; tags: N-terminal GST; chain copies: 3; dsDNA, one strand shown. An outline of the steps:
as §1

The target of the next experiment is ELF4 (Homo sapiens, UniProt Q99607 1-663). The settings on record: protein: recombinant; tags: N-terminal GST; dsDNA, one strand shown. An outline of the steps: as §1
A further experiment has as its target T8, ETV2 (Homo sapiens, UniProt O00321 1-342).
T8 sequence: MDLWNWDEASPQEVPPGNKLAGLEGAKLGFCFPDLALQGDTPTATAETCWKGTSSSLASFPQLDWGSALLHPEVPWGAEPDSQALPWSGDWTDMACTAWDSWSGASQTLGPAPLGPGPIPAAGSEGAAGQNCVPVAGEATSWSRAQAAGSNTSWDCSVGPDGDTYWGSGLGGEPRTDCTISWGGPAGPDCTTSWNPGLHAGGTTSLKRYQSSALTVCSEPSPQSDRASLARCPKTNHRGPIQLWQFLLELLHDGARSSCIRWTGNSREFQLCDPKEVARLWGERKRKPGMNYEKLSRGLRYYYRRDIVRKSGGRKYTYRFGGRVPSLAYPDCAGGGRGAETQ
Conditions: protein: recombinant; tags: N-terminal GST; dsDNA, one strand shown. An outline of the steps: as §1

The next experiment concerns the target CRX (Homo sapiens, UniProt O43186 1-299). The settings on record: protein: recombinant; tags: N-terminal GST; dsDNA, one strand shown. An outline of the steps:
as §1

In the next experiment the target is ETV1 (Homo sapiens, UniProt P50549 1-477). Conditions: protein: recombinant; tags: N-terminal GST; dsDNA, one strand shown. An outline of the steps:
as §1

Another experiment has as its target SPIB (Homo sapiens, UniProt Q01892 1-262). Conditions: protein: recombinant; tags: N-terminal GST; dsDNA, one strand shown. An outline of the steps:
as §1

The target of a further experiment is T9, ELK4 (Homo sapiens, UniProt P28324-2 1-405).
T9 sequence: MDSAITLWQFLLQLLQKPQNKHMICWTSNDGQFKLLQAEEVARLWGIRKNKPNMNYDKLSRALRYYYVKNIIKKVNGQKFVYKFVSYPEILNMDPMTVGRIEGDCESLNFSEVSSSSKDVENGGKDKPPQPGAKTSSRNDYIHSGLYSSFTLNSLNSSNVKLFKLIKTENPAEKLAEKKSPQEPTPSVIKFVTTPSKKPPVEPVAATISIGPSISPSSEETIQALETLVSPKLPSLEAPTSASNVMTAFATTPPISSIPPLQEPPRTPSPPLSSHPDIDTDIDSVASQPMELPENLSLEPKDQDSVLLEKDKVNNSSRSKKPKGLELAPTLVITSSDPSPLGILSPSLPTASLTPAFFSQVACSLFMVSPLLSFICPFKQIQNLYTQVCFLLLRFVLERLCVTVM
Conditions: protein: recombinant; tags: N-terminal GST; dsDNA, one strand shown. An outline of the steps: as §1

The next experiment deals with T10, ELF3 (Homo sapiens, UniProt P78545 1-371).
T10 sequence: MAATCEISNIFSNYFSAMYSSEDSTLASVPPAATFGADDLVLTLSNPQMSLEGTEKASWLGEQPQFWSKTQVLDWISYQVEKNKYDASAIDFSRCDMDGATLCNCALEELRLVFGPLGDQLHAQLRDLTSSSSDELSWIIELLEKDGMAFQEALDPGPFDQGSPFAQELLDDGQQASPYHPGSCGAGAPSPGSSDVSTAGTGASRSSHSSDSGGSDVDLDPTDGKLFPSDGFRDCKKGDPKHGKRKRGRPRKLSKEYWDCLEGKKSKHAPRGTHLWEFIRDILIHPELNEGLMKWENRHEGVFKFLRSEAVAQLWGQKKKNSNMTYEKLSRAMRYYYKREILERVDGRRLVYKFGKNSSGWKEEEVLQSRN
The settings on record: protein: recombinant; tags: N-terminal GST; dsDNA, one strand shown. An outline of the steps:
as §1

Sequence of ETV5 (P41161 whole entry): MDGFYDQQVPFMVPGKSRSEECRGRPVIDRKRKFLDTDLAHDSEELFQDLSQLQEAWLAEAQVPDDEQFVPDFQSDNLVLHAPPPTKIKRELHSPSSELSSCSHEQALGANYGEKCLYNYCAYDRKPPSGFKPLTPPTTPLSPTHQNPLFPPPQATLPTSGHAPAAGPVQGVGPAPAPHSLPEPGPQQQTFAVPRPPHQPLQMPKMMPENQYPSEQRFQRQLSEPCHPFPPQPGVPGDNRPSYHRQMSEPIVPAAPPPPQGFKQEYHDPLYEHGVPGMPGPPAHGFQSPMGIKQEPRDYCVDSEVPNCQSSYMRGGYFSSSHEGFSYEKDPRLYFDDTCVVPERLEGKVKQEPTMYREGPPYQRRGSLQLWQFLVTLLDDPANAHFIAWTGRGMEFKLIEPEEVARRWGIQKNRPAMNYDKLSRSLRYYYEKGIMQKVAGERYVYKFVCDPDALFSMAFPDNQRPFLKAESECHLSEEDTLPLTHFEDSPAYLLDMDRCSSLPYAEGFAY
Sequence of ELF1 (P32519 whole entry): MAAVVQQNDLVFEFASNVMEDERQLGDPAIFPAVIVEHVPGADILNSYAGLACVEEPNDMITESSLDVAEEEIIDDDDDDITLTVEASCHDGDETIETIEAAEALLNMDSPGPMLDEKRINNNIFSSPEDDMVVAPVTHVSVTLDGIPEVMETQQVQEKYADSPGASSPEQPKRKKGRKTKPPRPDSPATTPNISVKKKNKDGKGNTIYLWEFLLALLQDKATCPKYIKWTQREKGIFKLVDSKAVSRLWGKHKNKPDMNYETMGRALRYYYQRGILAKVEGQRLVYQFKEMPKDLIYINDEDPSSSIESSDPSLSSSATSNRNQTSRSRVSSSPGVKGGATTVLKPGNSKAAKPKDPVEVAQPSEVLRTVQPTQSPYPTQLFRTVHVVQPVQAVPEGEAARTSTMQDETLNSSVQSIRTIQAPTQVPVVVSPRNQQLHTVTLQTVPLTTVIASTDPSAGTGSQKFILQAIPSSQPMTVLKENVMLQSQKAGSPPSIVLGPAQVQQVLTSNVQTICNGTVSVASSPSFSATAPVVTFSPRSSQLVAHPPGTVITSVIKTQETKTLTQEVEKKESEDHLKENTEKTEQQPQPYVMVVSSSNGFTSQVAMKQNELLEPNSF
Sequence of ELF4 (Q99607 whole entry): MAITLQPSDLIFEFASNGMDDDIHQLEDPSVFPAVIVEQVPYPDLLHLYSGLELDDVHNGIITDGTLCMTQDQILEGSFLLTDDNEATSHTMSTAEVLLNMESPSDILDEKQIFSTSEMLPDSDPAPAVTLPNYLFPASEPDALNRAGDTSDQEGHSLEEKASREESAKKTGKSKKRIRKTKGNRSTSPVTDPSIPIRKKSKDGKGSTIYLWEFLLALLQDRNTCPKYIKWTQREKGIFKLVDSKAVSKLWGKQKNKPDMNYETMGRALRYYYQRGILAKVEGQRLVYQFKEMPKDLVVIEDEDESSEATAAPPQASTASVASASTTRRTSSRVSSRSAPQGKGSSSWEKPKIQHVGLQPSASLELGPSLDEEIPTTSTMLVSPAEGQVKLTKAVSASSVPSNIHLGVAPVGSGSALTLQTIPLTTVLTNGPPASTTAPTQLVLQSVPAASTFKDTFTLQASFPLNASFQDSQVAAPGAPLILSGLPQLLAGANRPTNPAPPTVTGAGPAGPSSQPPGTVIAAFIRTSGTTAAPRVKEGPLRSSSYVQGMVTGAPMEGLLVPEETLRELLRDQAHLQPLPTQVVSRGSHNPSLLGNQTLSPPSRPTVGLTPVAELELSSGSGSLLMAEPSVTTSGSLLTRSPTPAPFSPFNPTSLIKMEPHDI
Sequence of CRX (O43186 whole entry): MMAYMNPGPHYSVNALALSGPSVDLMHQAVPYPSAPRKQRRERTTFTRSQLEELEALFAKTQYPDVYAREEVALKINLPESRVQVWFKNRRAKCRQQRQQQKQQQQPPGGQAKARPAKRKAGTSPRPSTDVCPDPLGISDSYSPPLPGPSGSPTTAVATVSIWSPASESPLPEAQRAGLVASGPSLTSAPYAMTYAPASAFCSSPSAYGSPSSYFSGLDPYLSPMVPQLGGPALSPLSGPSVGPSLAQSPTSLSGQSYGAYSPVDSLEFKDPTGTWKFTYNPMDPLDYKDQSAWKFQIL
Sequence of HSF1 (Q00613 whole entry): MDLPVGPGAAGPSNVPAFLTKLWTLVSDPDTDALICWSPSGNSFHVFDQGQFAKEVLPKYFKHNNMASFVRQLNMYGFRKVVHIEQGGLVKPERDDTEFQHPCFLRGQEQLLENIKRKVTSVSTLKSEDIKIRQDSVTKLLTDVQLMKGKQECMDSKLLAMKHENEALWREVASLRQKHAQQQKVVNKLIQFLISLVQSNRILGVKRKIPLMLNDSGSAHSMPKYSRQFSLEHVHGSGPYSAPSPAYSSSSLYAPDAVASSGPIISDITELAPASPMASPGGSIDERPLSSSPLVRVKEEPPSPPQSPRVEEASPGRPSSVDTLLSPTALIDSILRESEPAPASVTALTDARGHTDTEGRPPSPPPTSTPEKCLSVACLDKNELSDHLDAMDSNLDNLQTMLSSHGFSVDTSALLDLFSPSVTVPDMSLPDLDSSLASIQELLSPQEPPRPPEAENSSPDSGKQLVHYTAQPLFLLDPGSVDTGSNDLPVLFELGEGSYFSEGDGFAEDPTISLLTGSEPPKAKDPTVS
Sequence of ETV1 (P50549 whole entry): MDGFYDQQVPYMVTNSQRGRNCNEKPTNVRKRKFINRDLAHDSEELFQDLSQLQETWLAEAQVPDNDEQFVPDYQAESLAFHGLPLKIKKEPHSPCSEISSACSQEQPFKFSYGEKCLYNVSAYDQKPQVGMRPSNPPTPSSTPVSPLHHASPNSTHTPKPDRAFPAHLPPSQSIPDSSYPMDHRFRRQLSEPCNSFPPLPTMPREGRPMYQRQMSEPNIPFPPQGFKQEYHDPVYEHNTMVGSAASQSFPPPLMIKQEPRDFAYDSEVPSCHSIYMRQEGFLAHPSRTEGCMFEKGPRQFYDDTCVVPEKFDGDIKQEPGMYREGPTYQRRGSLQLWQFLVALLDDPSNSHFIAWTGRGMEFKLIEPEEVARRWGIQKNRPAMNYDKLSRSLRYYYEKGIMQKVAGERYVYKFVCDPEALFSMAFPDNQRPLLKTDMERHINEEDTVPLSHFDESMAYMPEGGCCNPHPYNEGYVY
Sequence of SPIB (Q01892 whole entry): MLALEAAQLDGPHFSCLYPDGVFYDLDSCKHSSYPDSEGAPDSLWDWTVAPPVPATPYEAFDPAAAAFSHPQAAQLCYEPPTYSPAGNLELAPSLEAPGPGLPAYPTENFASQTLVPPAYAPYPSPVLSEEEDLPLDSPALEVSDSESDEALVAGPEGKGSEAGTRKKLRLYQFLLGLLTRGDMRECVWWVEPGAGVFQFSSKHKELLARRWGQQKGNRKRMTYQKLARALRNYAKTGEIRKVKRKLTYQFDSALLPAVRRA

Take TTGCGC: the binding signal with FLI1 is 1.23 fold enrichment (6-mer frequency, TF over GST control); with ELK1 it was 1.17 fold enrichment (6-mer frequency, TF over GST control); in the experiment with GABPA, 1.1 fold enrichment (6-mer frequency, TF over GST control); in the experiment with ERG it was 1.02 fold enrichment (6-mer frequency, TF over GST control); with ELF1, 1.1 fold enrichment (6-mer frequency, TF over GST control); with EHF it was 1.12 fold enrichment (6-mer frequency, TF over GST control). Also, the binding signal with SPI1 is 1.06 fold enrichment (6-mer frequency, TF over GST control); with ELK3, 1.04 fold enrichment (6-mer frequency, TF over GST control); with FEV, 1.05 fold enrichment (6-mer frequency, TF over GST control); in the experiment with ETV5, 1.11 fold enrichment (6-mer frequency, TF over GST control); in the experiment with HSF1 it was 1.05 fold enrichment (6-mer frequency, TF over GST control); with ELF4 it was 1.06 fold enrichment (6-mer frequency, TF over GST control). Also, the binding signal is 1.11 fold enrichment (6-mer frequency, TF over GST control) with ETV2; 1.05 fold enrichment (6-mer frequency, TF over GST control) with CRX; 1.16 fold enrichment (6-mer frequency, TF over GST control) with ETV1.

Consider CCAAAT, for which the binding signal is 1.02 fold enrichment (6-mer frequency, TF over GST control) in the experiment with FLI1; 1.1 fold enrichment (6-mer frequency, TF over GST control) with ELK1; 1.01 fold enrichment (6-mer frequency, TF over GST control) in the experiment with GABPA; 1.1 fold enrichment (6-mer frequency, TF over GST control) in the experiment with ERG; 1.16 fold enrichment (6-mer frequency, TF over GST control) in the experiment with ELF1; 1.05 fold enrichment (6-mer frequency, TF over GST control) in the experiment with EHF. The binding signal in the experiment with SPI1 is 1.09 fold enrichment (6-mer frequency, TF over GST control); with SPIB, 1.04 fold enrichment (6-mer frequency, TF over GST control); with FEV, 1.08 fold enrichment (6-mer frequency, TF over GST control); with ETV5 it was 1.06 fold enrichment (6-mer frequency, TF over GST control); with HSF1 it was 1.02 fold enrichment (6-mer frequency, TF over GST control); in the experiment with ELF4 it was 1.17 fold enrichment (6-mer frequency, TF over GST control). For the same sequence, the binding signal with ELK4 is 1.04 fold enrichment (6-mer frequency, TF over GST control); with ELF3, 1.11 fold enrichment (6-mer frequency, TF over GST control); in the experiment with CRX it was 1.18 fold enrichment (6-mer frequency, TF over GST control).

The values are drawn from publication PMC7862700, “An all-to-all approach to the identification of sequence-specific readers for epigenetic DNA modifications on cytosine”.
